Reference: PubChem BioAssay (NCATS)
Results filed as inconclusive are left out. Active and inactive are the calls of the source. The call rests on the fitted dose curve.

Biological target: Nucleoprotein (Lymphocytic choriomeningitis virus (strain Armstrong)) (UniProt P09992)
Experiment: qHTS for Inhibitors of the Functional Ribonucleoprotein Complex (vRNP) of Lymphocytic Choriomeningitis Arenaviruses (LCMV): LCMV Primary Screen - GLuc reporter signal (AID 1347086); further: nearly all actives have a fitted effect of over 70% in size; on activity change, negative = inhibition: on the % scale 0 is the no-effect control and ±100 the full control effect
Conditions: LCMV minigenome vRNP cell assay, Gaussia luciferase reporter; series mostly up to 57.5 µM; activity change, negative = inhibition: at the top concentration
Potency means the concentration at half of the fitted maximal effect.

Chain of Nucleoprotein (Lymphocytic choriomeningitis virus (strain Armstrong)) (P09992 whole entry, looked up): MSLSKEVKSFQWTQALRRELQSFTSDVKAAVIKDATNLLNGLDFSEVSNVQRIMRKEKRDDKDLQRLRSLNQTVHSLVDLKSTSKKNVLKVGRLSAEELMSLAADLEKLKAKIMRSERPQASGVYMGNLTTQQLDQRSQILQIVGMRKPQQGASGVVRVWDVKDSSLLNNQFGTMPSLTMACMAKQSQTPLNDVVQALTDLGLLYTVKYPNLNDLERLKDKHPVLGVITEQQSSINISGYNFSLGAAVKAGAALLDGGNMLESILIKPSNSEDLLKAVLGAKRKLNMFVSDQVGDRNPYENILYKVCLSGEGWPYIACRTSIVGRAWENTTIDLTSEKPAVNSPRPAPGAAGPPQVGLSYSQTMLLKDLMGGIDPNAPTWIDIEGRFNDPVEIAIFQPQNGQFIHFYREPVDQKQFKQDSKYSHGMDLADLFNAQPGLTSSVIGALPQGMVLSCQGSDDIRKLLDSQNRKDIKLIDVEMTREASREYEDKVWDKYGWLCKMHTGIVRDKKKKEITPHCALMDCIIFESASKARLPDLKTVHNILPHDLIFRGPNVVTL

| SMILES | Potency | activity change, negative = inhibition |
| --- | --- | --- |
| CNC(=O)[C@H](CC1=CN=C2C=CCC=C12)NC(=O)[C@@H](CC(=O)NO)CC(C)C | 3.43 µM (active) |  |
| CCC(C)SSc1ncc[nH]1 (configuration not stated) |  | -32.8% (inactive) |
| FC(F)(F)c1ccc(C=Cc2nc(COc3ccc(CCCCn4ccnn4)cc3)co2)cc1 | 0.0217 µM (active) |  |
| O=c1c(-c2ccc(O)cc2)coc2cc(O)ccc12 |  | 15.3% (inactive) |
| COc1cc2ncnc(Nc3cccc(Cl)c3)c2cc1OC |  | -18.4% (inactive) |
| Cn1c(=O)c(Oc2ccc(F)cc2F)cc2cnc(NC3CCOCC3)nc21 |  | 5.51% (inactive) |
| CC(C)NC[C@@H](O)c1ccc(O)c(O)c1 |  | -4.39% (inactive) |
| OCc1ccc(-c2nn(Cc3ccccc3)c3ccccc23)o1 |  | -38.1% (inactive) |
| Cc1cc(Nc2cc(CN3CCOCC3)c3nc(C)c(Cc4ccc(Cl)cc4F)n3n2)n[nH]1 |  | 4.9% (inactive) |
| C[C@H]1C/C=C/[C@@H]2[C@@H]3O[C@]3(C)[C@@H](C)[C@H]3[C@H](Cc4ccccc4)NC(=O)[C@]32OC(=O)O/C=C/[C@](C)(O)C1=O |  | -30.2% (inactive) |

Tested on: not listed separately
Experiment: Cytotoxicity counterscreen for inhibitors of SARS-CoV-2 cell entry (AID 1645845); further: nearly all actives have a fitted effect of over 50% in size; on activity change, negative = cytotoxicity: on the % scale 0 is the no-effect control and ±100 the full control effect
Conditions: cell viability (SARS-CoV-2 entry assay cells); series mostly up to 57.1 µM; activity change, negative = cytotoxicity: at the top concentration; outcome: at the top concentration
How it was run: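 HEK293-ACE2 cells (Expi293F stably expressing human ACE2) seeded overnight, then compound for 1 h plus 48 h at 37C. Viability as ATP content by luminescence; normalized to wells with cells and media-only wells.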

| SMILES | activity change, negative = cytotoxicity | Potency | outcome |
| --- | --- | --- | --- |
| Cc1ccc(S(=O)(=O)N[C@@H](Cc2ccccc2)C(=O)CCl)cc1 | -19.5% (inactive) |  |  |
| C[C@H](NC(=O)c1sccc1OCc1ccc(Cl)cc1)c1ccccc1 | -13.6% (inactive) |  |  |
| NC(=O)c1cccc2[nH]c(-c3ccc([C@H]4CCCN4)cc3F)nc12 |  | 11.2 µM (active) |  |
| N#CC(c1ccnc(NCCc2cccnc2)n1)c1nc2ccccc2s1 (configuration not stated) |  |  | inactive |
| N[C@H](CSC(c1ccccc1)(c1ccccc1)c1ccccc1)C(=O)O |  |  | inactive |
| COc1cc2nccc(Oc3ccc(NC(=O)NC4CC4)c(Cl)c3)c2cc1C(N)=O |  | inactive |  |
| CC(N[C@H]1CCCC[C@H]1NC(=O)c1ccc(Cl)cc1)c1cccc2ccccc12 (some centres not stated) | -4.88% (inactive) |  |  |
| Nc1nc(NCCNc2ncc(-n3ccnc3)c(-c3ccc(Cl)cc3Cl)n2)ccc1[N+](=O)[O-] |  |  | inactive |
| O=c1c(-c2ccc(O)cc2)coc2cc(O)ccc12 | -0.636% (inactive) |  |  |
| COc1cc2ncnc(Nc3cccc(Cl)c3)c2cc1OC |  |  | inactive |
| Cn1c(=O)c(Oc2ccc(F)cc2F)cc2cnc(NC3CCOCC3)nc21 |  |  | inactive |

Tested on: not listed separately
Experiment: Primary qHTS to identify inhibitors of SARS-CoV-2 cell entry (AID 1645846); further: nearly all actives have a fitted effect of over 45% in size
Conditions: SARS-CoV-2 pseudovirus cell entry assay, luminescence; activity change, negative = inhibition: at 57.1 µM (top of the series) unless noted; series mostly up to 57.1 µM; outcome: at the top concentration
How it was run: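 HEK293 cells stably expressing human ACE2, pre-treated 1 h with compound, then infected with MLV particles pseudotyped with Wuhan-Hu-1 spike (C-terminal 19-aa truncation). Luciferase luminescence after 48 h at 37 °C, normalised to spike PP and bald PP.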

| SMILES | Potency | outcome | activity change, negative = inhibition |
| --- | --- | --- | --- |
| NC(=O)c1cccc2[nH]c(-c3ccc([C@H]4CCCN4)cc3F)nc12 | 31.6 µM (active) |  |  |
| Nc1ncnc2c1c(-c1cccc(OCc3ccccc3)c1)cn2C1CC(CN2CCCC2)C1 (configuration not stated) | 14.1 µM (active) |  |  |
| N#CC(c1ccnc(NCCc2cccnc2)n1)c1nc2ccccc2s1 (configuration not stated) |  | inactive |  |
| N[C@H](CSC(c1ccccc1)(c1ccccc1)c1ccccc1)C(=O)O |  |  | -15.9% |
| Fc1ccc(CNc2ncnc3ccc(F)cc23)cc1 | 8.91 µM (active) |  |  |
| CC(N[C@H]1CCCC[C@H]1NC(=O)c1ccc(Cl)cc1)c1cccc2ccccc12 (some centres not stated) | 28.2 µM (active) |  |  |
| Nc1nc(NCCNc2ncc(-n3ccnc3)c(-c3ccc(Cl)cc3Cl)n2)ccc1[N+](=O)[O-] |  |  | -29.7% |
| O=c1c(-c2ccc(O)cc2)coc2cc(O)ccc12 |  | inactive |  |
| COc1cc2ncnc(Nc3cccc(Cl)c3)c2cc1OC |  |  | 0.792% |
| Cn1c(=O)c(Oc2ccc(F)cc2F)cc2cnc(NC3CCOCC3)nc21 |  | inactive |  |
| OCc1ccc(-c2nn(Cc3ccccc3)c3ccccc23)o1 |  |  | -87.6% |
